This is an account of results in article PMC10163288.

B1: il2ra_site2_2erj_normal_mot_HHH_b2_01353_af2_000000049_0001_23_39_H_._HHH_b1_04436_af2_0001_0000200013_0000001_0 (protein)
chain: SSSSDEIEELLEKAKELLEKGNPEEAEEVLRRASVAAFENRDHEAFAEIAELLRIVAELEASSSS
B2: il2ra_site1_1z92_sap_28_mot_HHH_b1_00661_af2_000000033_0001_38_50_H_._HHH_b2_00267_af2_0001_0000300009_0000001_0_0001_af2pred_0001_af2pred_1 (protein)
chain: PEELAEQAEELLKNGNPEEAEKVLRELAKELGNEEVFERDLEHAERNLGNPEQALLSLIKALSFV
B3: il2ra_site1_1z92_sap_12_mot_HHH_b2_04974_000000012_0001_1_17_H_._HHH_b1_06150_af2_0001_0000300041_0000001_0_0001_af2pred_dldesign_0_af2pred (protein)
chain: SSSSSSPYQRARDLILEINKARQAGDTEKFDELLAELEKLAKELESNTLLRFIEHARKELSSSSS
B4: il2ra_site2_2erj_normal_mot_HHH_b2_06912_000000039_0001_38_52_H_._HHH_b2_01292_0001_0000100004_0000001_0 (protein)
chain: SSSSSDKEESEKLAEEAHELILRNPERVEEIVEEFRRELEELNDPIAVRYLELVRRDVNSSSSSS
B5: il2ra_site2_3nfp_sap_24_mot_HHH_b1_03818_000000217_0001_1_20_H_._HHH_b1_04518_af2_0001_0000400014_0000001_0_0001 (protein)
chain: SEKDLIEMSLEMIKAHALLHGNEEVQEIVEELERLLEEAKRKNDEELREEVAERAAELIERVLES
B6: il2ra_site2_2erj_normal_mot_HHH_b2_00494_000000216_0001_41_54_H_._HHH_b1_07802_af2_0001_0000300011_0000001_0 (protein)
chain: SSSSNEELRRLYELADEALRLITEGNPEEAEKVLEEARELAERLNSENAREVVEFLEELLESSSS
B7: il2ra_site2_2erj_sap_21_mot_HHH_b2_00938_af2_000000099_0001_43_55_H_._HHH_b1_03152_af2_0001_0000100003_0000001_0_0001 (protein)
chain: SSSSLHEAFEIAVEAAAKISRLHREGNDEEAKRVFEEARERLEELGTENAREHLEHLFKALSSSS
B8: il2ra_site2_3nfp_normal_mot_HHH_b1_00660_af2_000000090_0001_40_57_H_._HHH_b1_02730_0001_0001000022_0000001_0 (protein)
chain: SSSSSDEEVRELLEQLRELIEKNDEEEFERLSREITNLAYELNNFELFALVQELRARFISSSSSS
B9: il2ra_site2_3nfp_normal_mot_HHH_b2_04451_000000238_0001_21_37_H_._HHH_b2_04195_af2_0001_0000200011_0000001_0 (protein)
chain: SSSSSEEEEVRELLEQARELLERGDPYEALELLAEASEIAAKLNNEELARLILELFEKVQKSSSS
B10: il2ra_site2_3nfp_normal_mot_HHH_b2_08209_000000146_0001_1_18_H_._HHH_b1_00160_0001_0000200018_0000001_0 (protein)
chain: SSSSSTEEERERVEELLEEAKEITDPEERKELLAEATQIAYEANDFELFALVADVVFELLSSSSS
B11: il2ra_site2_3nfp_sap_19_mot_HHH_b1_06699_000000048_0001_23_40_H_._ems_3hC_59_0001_0000100006_0000001_0_0001_af2pred_0001_af2pred (protein)
chain: SSSSSDAAEEAEELAEEARHVEDPEERERILRKAAELAYRARDHEVFAEIHLVIEELERSSSSSS
B12: il2ra_site1_3nfp_normal_mot_HHH_b2_08102_af2_000000255_0001_38_50_H_._HHH_b2_05157_0001_0000400017_0000001_0_af2pred_0001_af2pred (protein)
chain: SSSSDHLAREYTEWAKRRIRELLERGDEEAARRLLEKAKRSLEIAGDEEAVEELEKLYEELSSSS
B13: il2ra_site1_2b5i_normal_mot_HHH_b2_01040_af2_000000143_0001_42_56_H_._HHH_b1_04969_af2_0002_0000100009_0000001_0 (protein)
chain: SSSSSDEAEEAAREALELLRELLRVDEEEIKELLEEAHEKLEKLNDEALLKRVERLLRLLSSSSS
B14: il2ra_site1_3nfp_sap_13_mot_HHH_b1_04931_000000291_0001_38_56_H_._HHH_b2_07276_0001_0000200010_0000001_0_0001 (protein)
chain: SSSSSDYEELERLFREIFELAKKGDHEEARRLIEELEELAHEANNEFMEQAVKQLKKTVNSSSSS
B15: il2ra_site2_3nfp_normal_mot_HHH_b2_00232_000000252_0001_23_39_H_._HHH_b2_01857_0001_0000200024_0000001_0_1_af2pred_0001_af2pred (protein)
chain: SSSSSDEEEEKVEELLEEAEHIEDEEELEDILALAFLIAFEAEDPELLRLVREVSAELLQSSSSS
B16: il2ra_site2_2erj_sap_21_mot_39ed66e5fba071e4f274ea7f2cf018e6_0001_000000286_0001_17_31_H_._HHH_b1_00857_0001_0000200006_0000001_0_0001_af2pred_0001_af2pred (protein)
chain: SSSSEEREKAKELAARALQLRERGNPEEAEELLREAEEIAREGGDEELLQLIQAALRLIELSSSS
B17: il2ra_site1_3nfp_normal_mot_HHH_b1_02721_af2_000000134_0001_39_56_H_._HHH_b2_00677_af2_0001_0000100009_0000001_0 (protein)
chain: SSSSSDTEEAFQLDRELLEALRKGDEELIEELLRELEELAKELNDELAERLVEQFKELLKSSSSS
B18: il2ra_site2_2erj_sap_26_mot_HHH_b2_08005_af2_000000017_0001_39_52_H_._5f42aca8a0c299d7b7d7982f3e471efe_0001_0001_0000400050_0000001_0_0001 (protein)
chain: SSSSDLEEEVERIEKEAEELYKNGNPEEALRLLSELFDELYQLGDHELAARVIKLVAELARSSSS

The list is a sample of the results. The hit rate among all sequences tested is not known here. A number with no mark means an inactive call.

Chain of il2ra, P01589 (P01589 whole entry): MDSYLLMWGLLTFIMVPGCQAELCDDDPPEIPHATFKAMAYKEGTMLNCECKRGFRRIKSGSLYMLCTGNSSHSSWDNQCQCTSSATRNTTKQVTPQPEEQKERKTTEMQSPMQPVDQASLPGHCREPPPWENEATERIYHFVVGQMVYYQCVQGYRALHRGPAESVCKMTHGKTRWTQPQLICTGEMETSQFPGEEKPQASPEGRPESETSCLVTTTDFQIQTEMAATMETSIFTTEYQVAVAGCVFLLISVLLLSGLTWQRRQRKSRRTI

This assay addresses il2ra, P01589. Description: yeast display titration.
In the case of B1, the apparent Kd – broadly, a dissociation constant that holds for the conditions of the assay – is “no binding seen”.
Regarding B2, the “apparent Kd” value is “no binding seen”.
The entry for B3 is “no binding seen”; for B4 it is “no binding seen”.
The entry for B5 is “no binding seen”.
The entry for B6 is “no binding seen”; for B7 it is “no binding seen”.
Turning to B8, the “apparent Kd” value is “no binding seen”.
Then B9, with “no binding seen”; and B10, with “no binding seen”; and B11, with “no binding seen”.
Take B12: the “apparent Kd” value is “no binding seen”.
The entry for B13 is “no binding seen”; for B14 it is “no binding seen”; for B15 it is “no binding seen”.
The entry for B16 is “no binding seen”; for B17 it is greater than 802 nM.
Then B18, with “no binding seen”.
